PI5P4K alpha inh = inhibitors of human PI5P4K alpha | max response, % | hit rate 1.2% among 330,000 | P48426 | PI5P4Kalpha enzyme, ADP-Glo luminescence, 60 min; stronger effect = lower value; active = max response of -50% or lower; inconclusive = between -30% and -50%; inactive = -30% or higher; also: value at the top dose of about 77 µM; % is scaled to controls: 0 for no effect and ±100 for the full control effect
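Reactions run in 0.038 M HEPES pH 7.4, 0.28 mM EGTA, 0.1% CHAPS and 5% DMSO, with PI5P4Kalpha, substrate, compound and 5 microM ATP final, one hour at room temperature. Readout is ADP-Glo luminescence.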
JMJD2A Tudor inh = inhibitors of human JMJD2A Tudor domain | O75164 | hit rate 4.4% among 390,000 | AlphaScreen JMJD2A-Tudor / H3K4me3 peptide binding | Potency, µM (doses to about 114 µM), for the others: at the highest dose activity change, negative = inhibition, hits mostly inhibitors; also: potency is read from the fitted curve at half-maximal effect; % is scaled to controls: 0 for no effect and ±100 for the full control effect; nearly all actives have a fitted effect of over 50% in size
G9a block = inhibitors of human histone lysine methyltransferase G9a; Q96KQ7; hit rate 8.8% among 350,000; G9a H3K9 monomethylation, AlphaScreen, 2 h; Potency, µM (top dose mostly 102 µM), for inactives: top-dose activity, negative = inhibition, hits mostly inhibitors; also: potency is read from the fitted curve at half-maximal effect; % is scaled to controls: 0 for no effect and ±100 for the full control effect; nearly all actives have a fitted effect of over 75% in size
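Readings reflect AlphaScreen signal from monomethyl-H3K9 antibody detection. HMT at 20 nM; substrate b-H3K9 500 nM; cofactor SAM 20 uM; 2 h RT reaction; compounds tested as titrations in qHTS with 15 min preincubation.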
HP1b binding inh = inhibitors of HP1-beta chromodomain binding to methylated histone tails | AlphaScreen HP1-beta / biotin-H3K9me3 peptide binding | AID 540317 | Potency, µM (highest dose often 114 µM), inactives show at the highest dose activity change, negative = inhibition, actives largely listed as inhibitors | hit rate 0.56% among 390,000 | P83916; also: potency is read from the fitted curve at half-maximal effect; nearly all actives have a fitted effect of over 70% in size
Target sequence (P83916 whole entry, looked up): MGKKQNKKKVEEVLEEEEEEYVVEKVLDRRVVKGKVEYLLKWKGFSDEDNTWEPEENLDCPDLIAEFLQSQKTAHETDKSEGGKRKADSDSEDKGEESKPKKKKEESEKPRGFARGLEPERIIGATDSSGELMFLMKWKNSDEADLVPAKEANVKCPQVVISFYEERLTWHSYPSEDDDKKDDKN
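Compound inhibition of the preformed complex between 50 nM HP1-beta and 50 nM biotinylated H3K9me3 peptide was read by AlphaScreen. Buffer was PBS pH 7.4 with 0.01% Tween-20. Incubations ran 30 min at room temperature, with 10 ug/mL donor/acceptor beads.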
PLK1 PBD block = inhibitors of human PLK1 polo-box domain binding; hit rate 2.8% among 360,000; Plk1 PBD binding of FITC phosphopeptide, fluorescence polarization; Potency, µM, without a hit: max response, negative = inhibition, most hits filed as inhibitors; also: potency is read from the fitted curve at half-maximal effect; series mostly up to about 57 µM; % is scaled to controls: 0 for no effect and ±100 for the full control effect; nearly all actives have a fitted effect of over 65% in size
Target sequence (P53350 whole entry, looked up, the tested form may be a part): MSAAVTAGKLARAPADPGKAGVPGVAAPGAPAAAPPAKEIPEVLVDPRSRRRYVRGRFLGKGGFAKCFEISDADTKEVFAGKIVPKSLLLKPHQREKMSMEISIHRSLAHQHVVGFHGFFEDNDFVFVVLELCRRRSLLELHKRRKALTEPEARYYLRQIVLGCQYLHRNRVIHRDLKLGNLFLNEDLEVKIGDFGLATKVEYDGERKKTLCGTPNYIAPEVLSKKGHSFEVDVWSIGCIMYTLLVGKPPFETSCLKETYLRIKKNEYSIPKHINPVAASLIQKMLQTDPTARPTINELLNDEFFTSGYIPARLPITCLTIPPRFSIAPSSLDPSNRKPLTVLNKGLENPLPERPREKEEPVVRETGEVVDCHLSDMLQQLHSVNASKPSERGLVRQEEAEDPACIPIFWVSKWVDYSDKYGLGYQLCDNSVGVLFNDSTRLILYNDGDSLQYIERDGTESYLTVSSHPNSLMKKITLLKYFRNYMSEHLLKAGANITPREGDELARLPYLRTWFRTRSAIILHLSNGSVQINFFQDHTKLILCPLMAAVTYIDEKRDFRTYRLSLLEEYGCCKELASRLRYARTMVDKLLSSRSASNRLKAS
BAZ2B block = inhibitors of human BAZ2B bromodomain | Q9UIF8 | AlphaScreen BAZ2B-H3K14Ac peptide displacement | Potency, µM (top dose mostly 114 µM), without a hit: at the top dose activity change, negative = inhibition, most hits filed as inhibitors | hit rate 4.4% among 360,000; also: potency is read from the fitted curve at half-maximal effect; % is scaled to controls: 0 for no effect and ±100 for the full control effect; nearly all actives have a fitted effect of over 60% in size
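Compounds, titrated to a top concentration of 110 uM, were incubated 30 min at room temperature with preformed BAZ2B/acetyl-K14 H3 peptide complex (50 nM each). Proximity signal was measured by AlphaScreen after 20 min with beads.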
An asterisk follows results filed as active; ? = inconclusive; . = no result shown; [ ] = remark or other dose. The list is not random: actives were taken first. Their share in the collection is about 12%. Unless noted, calls follow the shape of the dose curve; as a rule, active = well fitted curve in the direction sought with a large enough effect; inconclusive = small, poorly fitted or top-dose-only effect, or another doubt; inactive = no such curve, though single readings can be large; an effect the other way counts as inactive or inconclusive.

SMILES | PI5P4K alpha inh | JMJD2A Tudor inh | G9a block | HP1b binding inh | PLK1 PBD block | BAZ2B block
CCN(CC)c1ccc(-c2nnc(SCC(=O)Nc3ccccc3C#N)n2-c2ccccc2)cc1 | -8.3 | -30.5% | 10µM* | 18.8% | -2.5% | -29.0%
Cc1ccc(C(c2nnnn2CC2CCCO2)N2CCN(C)CC2)cc1 (stereo not drawn) | -1.2 | 9.9% | . | 22.2% | 3.3% | 4.9%
COc1cc(/C=N/N2CCN(c3ccccc3OC)CC2)ccc1OC(C)=O | -0.1 | -29.3% | 17.8%[0.501 µM] | -0.2% | 8.1% | ?
Cc1ccc(Cl)cc1N1CCN(C(=O)COc2cc(=O)n(C)c3ccccc23)CC1 | . | -17.5% | -33.2%[59 µM] | 22.8% | . | ?
O=[N+]([O-])c1cccc(/C=N/Nc2nc(NCc3ccccc3)nc(N3CCOCC3)n2)c1O | ? | 20µM* | ? | -6.6% | -9.5% | -23.6%
COc1cc(-c2nc3ccc(Cl)cn3c2Nc2ccc3c(c2)OCO3)ccc1O | . | 31.6µM* | 12.6µM* | ? | . | .
COCCNc1ncnc2ccc(-c3ccc(N(C)C)cc3)cc12 | . | . | -26.5%[0.501 µM] | . | . | .
Cc1cc(Nc2sc(C(=O)c3ccc(F)cc3)c(N)c2C(=O)Nc2ccc(F)cc2)ccc1Cl | . | ? | ? | -2.0% | . | ?
Cn1cc([C@]2(O)C(=O)Nc3c(F)cccc32)c2ccccc21 | -10.6 | . | . | . | -2.1% | .
O=C(COc1ccc(Cl)cc1Cl)NCCN1CCCCC1 | 0.2 | . | . | . | 3.2% | .
CCCCN(CC)CCNC(=O)CCn1cnc2onc(-c3ccc(F)cc3)c2c1=O | . | -14.9% | -25.6%[59 µM] | -9.5% | . | 7.3%[57.1 µM]
COc1cc(/C=C/C(=O)CC(=O)/C=C/c2ccc(O)c(OC)c2)ccc1O | ? | ? | 54.3%[59 µM] | -14.6% | 3.4% | 39.8µM*
COc1ccc(-n2nc(C(=O)NCC(=O)NCCCN3CCC(C)CC3)c3ccccc3c2=O)cc1Cl | 5.2 | -10.6% | -10.2% | 54.8% | -15.5% | 1.1%
CCC(Oc1ccccc1)C(=O)NC1CCSC1=O (stereo not drawn) | 1.4 | -1.9% | 44.7µM* | 48.9% | -10.9% | -15.2%
COCC(=O)N1CCC(Oc2ccc(C(=O)N(C)Cc3nccs3)cc2)CC1 | 1.4 | -4.9% | -8.8% | 26.7% | -6.5% | -3.1%
CC1CCCCC1NC(=O)CCCCCn1c(=S)[nH]c2ccsc2c1=O (stereo not drawn) | -1.1 | 3.1% | 28.2µM* | 34.4% | 0.4% | -1.1%
O=C(Nc1cccc(Cl)c1)O/N=C\c1ccncc1 | . | 0.6% | 15.3% | 34.2% | 9.47µM* | -2.1%
COc1ccc(Cn2ccc3nc(C)c(C(=O)N4CCN(c5ccccc5OC)CC4)cc3c2=O)cc1 | . | -33.0% | -3.8%[59 µM] | -7.9% | . | -12.5%
O=P(O)(Cc1ccccc1)Cc1ccccc1 | 1.7 | -3.4% | 6.5%[0.501 µM] | 22.8% | 7.0% | -37.9%
COc1ccccc1CCNC(=O)CSc1nnc2ccc(-c3ccncc3)nn12 | 1.6 | -4.4%[11.4 µM] | 50.1µM* | 57.6% | -5.7% | -28.6%
COc1ccc(N2CCN(C(=O)COCc3cc(-c4ccc5c(c4)OCO5)on3)CC2)cc1 | -13.3 | -24.1% | 14.1µM* | 4.1% | -15.4% | ?
CCCCCN1C(=O)/C(=C/c2c(N3CCc4ccccc4C3)nc3ccccn3c2=O)SC1=S | -5.5 | 39.8µM* | . | ? | 5.5% | .
O=C(CSc1ccsc1[N+](=O)[O-])N1CCN(c2ccccn2)CC1 | -51.3* | ? | 44.7µM* | -20.3% | ? | ?
CN(C)c1ccc(CN(Cc2ccco2)C(=O)c2ccco2)cc1 | 3.0 | 31.6µM* | 44.7µM* | ? | 23.8µM* | ?
Cc1ccc(C(=O)NCC2CCCO2)cc1N1CCCC1=O (stereo not drawn) | -21.6 | -11.5%[11.4 µM] | . | -7.0% | 26.7µM* | -0.6%
SMILES | PI5P4K alpha inh | JMJD2A Tudor inh | G9a block | HP1b binding inh | PLK1 PBD block | BAZ2B block
CN1C(=O)c2cccc(N(C)C)c2C1=O | . | 3.8% | 5.8% | 35.6% | -10.1% | 12.2%
COc1cc2c(c(OC)c1CC=C(C)C)C[C@H](c1ccc(O)cc1O)CO2 | 22.5 | 56.2µM* | . | -30.9% | 1.4% | .
CN(C)CCn1c2c(c(SCC(=O)Nc3cccc4ccccc34)nc1=O)CCCC2 | 9.3 | -14.9% | 44.7µM* | 15.4% | 0.0% | -4.6%
CN(CC(=O)Nc1ccc(N2CCOCC2)cc1)CC(=O)Nc1ccc(N2CCOCC2)cc1 | -3.7 | -29.4% | ? | 26.9% | -14.0% | -12.4%
COC(=O)[C@@]12CCCN1[C@H](c1ccc(-c3ccc(F)cc3)cc1)[C@H]1C(=O)N(C)C(=O)[C@H]12 | 4.4 | -28.1% | -3.3%[2.33 µM] | 32.6% | 9.2% | 70.8µM*
O=C1SC(SC(=Nc2ccccc2)Nc2ccccc2)C(=O)N1c1ccccc1 (stereo not drawn) | 1.5 | ? | 44.7µM* | ? | 6.7µM* | ?
Cc1cc(Cl)ccc1NC(=O)Cn1nc(C)c2c(C)n(-c3ccccc3)nc2c1=O | . | -33.8% | -41.5%[59 µM] | 7.7% | . | 56.2µM*
CCOc1ccc(Cl)cc1CNc1nnnn1C | -8.8 | -14.1% | 2.0% | -11.7% | -28.6% | -2.9%
CCc1nc2ccc(C(=O)NCc3ccccc3OC)cn2c1N(C)Cc1ccc(OC)cc1 | 11.0 | . | . | . | 6.5% | .
O=c1[nH]c2cc3c(cc2cc1C(c1nnnn1CC1CCCO1)N1CCCCCC1)OCO3 (stereo not drawn) | . | . | ? | . | . | -2.2%
Cc1cc(SCc2ccc(Cl)cc2Cl)nc(=O)[nH]1 | -3.5 | -30.3% | 19.5% | 5.3%[57 µM] | -14.5% | ?
COc1cc(/C=C/C(=O)OCC(=O)Nc2ccc3c(c2)OCCO3)ccc1O | -10.6 | -23.4% | ? | -2.3% | -21.5% | -22.6%
COc1cc(/C=N/Nc2ccc(C(=O)O)cc2)cc(OC)c1OC | -5.1 | -6.7% | 50.1µM* | 44.6% | -1.2% | -3.7%
N#Cc1c(NC(=O)C2CC(c3ccccc3O)=NO2)sc2c1CCC2 (stereo not drawn) | 9.3 | -17.9% | 8.91µM* | -18.9% | 18.9µM* | -6.0%
CCOc1cc(N2CCOCC2)c(OCC)cc1NC(=O)COC(=O)c1cc2ccccc2cc1O | -5.2 | -17.9% | -14.3%[59 µM] | 19.6% | -2.5% | -1.6%
Cc1ccc2nc(SCC(=O)NCc3ccc(F)cc3)[nH]c2c1 | 1.8 | 3.6% | -41.4% | 69.8% | -13.1% | -2.5%

Source: PubChem (National Center for Advancing Translational Sciences (NCATS))
